From PubChem
HCV inh – inhibitors of hepatitis C virus infection. Potency, µM (top dose mostly 41.8 µM), most hits filed as inhibitors. AID 651820. Huh7.5.1 HCVcc-Cre infection, luciferase reporter, 44 h. 340,000 tested, 3.4% active
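Seed cells (1,000/well) for 4 h; treat with compound and infect with HCVcc-Cre, moi about 0.5. Incubate 44 h, then detect luciferase activity.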
HCMV antiviral – blocks human cytomegalovirus replication; HFF cells, HCMV-luciferase reporter, 72 h; stronger effect = lower value; activity change, negative = inhibition, % at 57.5 µM; 410,000 tested, 4.5% active; AID 1259415; in the data active means activity change below about -60%; inconclusive means no clear call, values can overlap the other calls; inactive means above about -39%
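Inhibition of viral replication was scored as loss of reporter luminescence in HFFs infected with HCMV-luciferase (MOI 1 PFU/cell) for 72 h; compounds tested at 2 doses, normalized to buffer and Salinomycin controls.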
Pf growth 48h – inhibits P. falciparum growth in the first generation, 48 h; 310,000 tested, 5.9% active; Potency, µM (titrated, usually from 28.7 µM), hits mostly inhibitors; P. falciparum luciferase growth in erythrocytes, 48 h; AID 504832
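Read-out is firefly luciferase luminescence from an integrated reporter in P. falciparum, so falling signal marks reduced parasite growth. Infected erythrocytes were at 2% hematocrit and 0.1% parasitemia (final) in Albumax-supplemented RPMI 1640.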
Pf growth 96h – inhibits malaria parasite growth, 96 h. P. falciparum luciferase reporter growth, 96 h. Potency, µM (series often up to 28.7 µM), hits mostly inhibitors. 320,000 tested, 6.9% active
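Delayed-death screen, second-generation endpoint: infected erythrocytes, 2% hematocrit, 0.05% parasitemia final; 96 hours at 37 C, 5% CO2; luciferase detection reagent; luminescence decrease equals reduced growth.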
Hits are given with their value; 0 = inactive; ? = inconclusive; - = no result shown. Rows were chosen to be rich in hits. Some 13% of all compounds tested hit in one or more screens of this group. Unless noted, the call rests on the fitted dose curve; in most records, active means well fitted inhibition curve with a large enough effect; inconclusive means small, poorly fitted or top-dose-only effect, or another doubt; inactive means no such curve, though single readings can be large or run the other way.

SMILES | HCV inh | HCMV antiviral | Pf growth 48h | Pf growth 96h
CN(C)c1nc(NCc2ccccc2)nc(SCC(=O)Nc2ccc(Cl)c(Cl)c2)n1 | ? | 0 | 10µM | 12µM
Cc1ccccc1C1c2[nH]c3ccccc3c2C[C@H]2C(=O)N(C3CCN(Cc4ccccc4)CC3)CC(=O)N12 (some centres not stated) | - | 0 | 3.29µM | 0.329µM
COC(=O)c1cc2ccc(OC)cc2c2cc(OC)c(OC)cc12 | 1.41µM | 0 | - | -
O=C(NCc1cccs1)c1ccc(Cn2c(SCc3ccc(F)cc3)nc3cccnc32)cc1 | - | -63 | - | -
O=C(c1[nH]ncc1-c1cccc(Br)c1)C1CO1 (configuration not stated) | ? | 0 | 15µM | ?
CCOc1ccc(S(=O)(=O)c2cn(CC)c3ccc(F)cc3c2=O)cc1 | - | 0 | - | -
COc1ccc(-c2cn(-c3ccc(OC)cc3)c3[n+]2-c2ccccc2CC3)cc1 | 0 | -97 | 1.2µM | 0.41µM
CCOC(=O)N1CCN(c2nc(-c3cccs3)nc3ccccc23)CC1 | ? | ? | 0 | ?
Cc1ccc(NC(=O)Cn2nnc(-c3ccccc3)n2)c(C)c1 | - | 0 | - | -
O=C(CNC(=O)c1ccccc1)N/N=C/c1ccccc1Cl | 0 | 0 | 0 | ?
COc1ccc(CCNC(=O)CCSc2nc(-c3ccco3)cc(C(F)(F)F)n2)cc1OC | 5.6µM | 0 | 9.3µM | ?
Cc1ccc(C2C(=O)N(C3CCCCCC3)CC(=O)N2CCC2=CCCCC2)cc1 (configuration not stated) | - | -63 | - | -
COc1cc(NC(=O)c2cccs2)cc(OC)c1 | 0 | 0 | 0 | 10.4µM
Cc1c(Cl)cccc1NC(=S)NCCc1ccccn1 | 0 | -68.7 | 0 | ?
COC(=O)C1=C(c2ccc(F)cc2OCc2ccccc2)C[C@@H]2CC[C@H]1N2C(=O)NCc1ccccc1Cl | ? | -63 | 5.2µM | 4.1µM
COc1ccc(NC(=O)CNC(=O)c2nn(-c3ccc(OC)c(Cl)c3)c(=O)c3ccccc23)c(OC)c1 | ? | 0 | 9.28µM | 0
O=C1c2oc3ccc(F)cc3c(=O)c2C(c2cccc([N+](=O)[O-])c2)N1CCCN1CCOCC1 (configuration not stated) | - | 0 | - | -
Cc1cccc(N/C=C/C(=C(C#N)C#N)N(C)C)c1 | 0 | 0 | 0 | 0
COc1ccc(-n2nc(C(=O)NCC(=O)NC3CCCC(C)C3C)c3ccccc3c2=O)c(OC)c1 (configuration not stated) | 0 | -61.1 | ? | 5.86µM
CCOC(=O)C(=CNc1ccccc1C)C(=O)OCC | ? | 0 | 0 | 0
Cc1ccc(C)c(COC(=O)c2cccc(S(=O)(=O)N3CCCC3)c2)c1 | ? | 0 | ? | 0
C[C@H](CO)N1C[C@H](C)[C@@H](CN(C)C(=O)C2CC2)OCc2cn(nn2)CCCC1=O | - | 0 | - | -
Cc1cccc(C)c1NC(=O)CN(C)C(=O)c1cccc(S(=O)(=O)N2CCN(c3ccc(F)cc3)CC2)c1 | ? | -87.1 | 16.5µM | ?
COc1ccc(C2CC(c3ccccc3)=NN2c2ccc(Cl)c(C(=O)O)c2)cc1 (configuration not stated) | 0 | 0 | 0 | ?
Cc1cccc(C)c1NC(=O)NCCc1c[nH]c2ccccc12 | - | 0 | - | -
SMILES | HCV inh | HCMV antiviral | Pf growth 48h | Pf growth 96h
Cc1ccc(C(=O)COC(=O)c2cccc(NC(=O)c3ccc(Cl)cc3Cl)c2)cc1 | - | 0 | - | -
C[n+]1ccc(/C=C/c2ccccc2O)c2ccccc21 | 0 | -97 | 10µM | ?
CC(C)CCNC(=O)C1CCC(Cn2c(=O)c3sccc3n(CC(=O)NC(C)C)c2=O)CC1 (configuration not stated) | - | 0 | - | -
C[C@@H]1CN([C@H](C)CO)C(=O)c2c(c3ccccc3n2C)-c2ccccc2CO[C@H]1CN(C)Cc1ccc(C(F)(F)F)cc1 | - | -106 | - | -
COc1ccc(-c2cc(=O)c3c(OC)c(OC)c(OC)c(OC)c3o2)cc1OC | ? | 0 | 0 | ?
COc1ccc(-c2cc(C(F)(F)F)c(C#N)c(SCC(=O)Nc3ccc(F)cc3)n2)cc1 | - | 0 | - | -
COc1cc(CNC(=O)c2ccccc2NC(=O)C2=C(C)OCCS2)cc(OC)c1OC | ? | 0 | 13.1µM | ?
CC1CCN(c2ccc3c(c2)S(=O)(=O)c2cccc(C(=O)NC4CC4)c2C3=O)CC1 | 0 | -62 | - | -
Cc1ccc(C(=O)NC(C#N)=C(Cl)Cl)cc1 | 6.3µM | -99 | 0 | 0
Cc1cc2nc(C)n(CCCNC(=O)Nc3ccc(C#N)cc3)c2cc1C | 0 | 0 | 10.4µM | 0
CN(C)c1ccc(/C=C/c2nnnn2-c2ccccc2)cc1 | 0 | 0 | 0 | 13.1µM
COC(=O)N/N=C/c1ccc(-c2cc(Cl)ccc2Cl)o1 | 0 | 0 | ? | ?
CSc1ccccc1NC(=O)c1ccc(N2CC3CC(C2)c2cccc(=O)n2C3)c(NC(=O)c2ccncc2)c1 (configuration not stated) | 0 | 0 | 9.3µM | ?
Cc1cc(C)cc(NC(=O)CSc2ccc(-c3ccco3)nn2)c1 | 0 | 0 | 0 | ?
COc1ccc(-n2nc(C(=O)NCC(=O)Nc3cc(OC)ccc3OC)c3ccccc3c2=O)cc1 | ? | 0 | 3.29µM | ?
Clc1cccc(Nc2nccc3[nH]c(-c4ccncc4)nc23)c1 | - | 0 | - | -
Cc1cc2oc(C(=O)Nc3cccc(-c4nc5ccccc5o4)c3)c(C)c2cc1C | - | 0 | - | -
Cc1cccc(OCCn2c(-c3ccc(Cl)cc3)nc3ccccc3c2=O)c1C | - | 0 | - | -
CCOC(=O)c1scc(-c2ccc(C)cc2)c1S(=O)(=O)Nc1ccc(OC)c(Cl)c1 | - | 0 | - | -
COC(=O)c1ccc(-n2c(C)cc(C(=O)COC(=O)C3=COCCO3)c2C)cc1 | 0 | -66 | - | -
COC(=O)CNC(=O)c1ccc(C)s1 | 0 | -102 | - | 0
CC1=[N+](C)c2ccc3ccccc3c2C1(C)C | ? | -84 | ? | 12µM
COc1cc(NC(=O)c2ccc(C)cc2C)ccc1NC(=O)c1cccs1 | ? | 0 | 0 | 0
C=CCN(c1ccc(C(=O)Nc2ccc(C)c(C)c2)cc1)S(C)(=O)=O | ? | -69 | 0 | 0
O=[N+]([O-])c1ccc(O)c(NC(=S)Nc2ccccc2)c1 | 0 | -89 | 0 | -
SMILES | HCV inh | HCMV antiviral | Pf growth 48h | Pf growth 96h
Cc1ccc(CNC(=O)Cn2c(=O)n(-c3cccc(Cl)c3)c(=O)c3sc4ccccc4c32)cc1 | - | 0 | - | -
Cc1noc(C)c1S(=O)(=O)N(C)C[C@@H]1OCc2cn(nn2)CCCC(=O)N([C@H](C)CO)C[C@H]1C | - | 0 | - | -
CCn1cc(C(=O)N2CCN(c3ccccc3OC)CC2)c(=O)c2cc(S(=O)(=O)N3CCC(C)CC3)ccc21 | - | 0 | - | -
Cc1ccc(C2SCC(=O)N2Cc2cn3ccsc3n2)o1 (configuration not stated) | 0 | 0 | 0 | 14.7µM
CC(=O)Oc1ccc(C2=NN(c3ccccc3)C(c3ccccc3)C2)cc1 (configuration not stated) | ? | 0 | 12µM | 0
CCC(=O)NC(=S)Nc1ccc(S(=O)(=O)NC(C)C)cc1 | 0 | -110 | 0 | ?
C[C@H](C(=O)N[C@H](CO)c1ccccc1)N1Cc2ccc(N3CCOCC3)nc2C1=O | - | 0 | - | -
Cc1cc(NC(=O)CSc2nccn2-c2cccc(F)c2)no1 | 0 | 0 | - | -
CC(O)(C(=O)c1ccccc1)c1ccccc1 (configuration not stated) | - | 0 | - | -
COc1cc(Cl)c(C)cc1NC(=O)Cc1ccc(OC)c(OC)c1 | ? | 0 | ? | ?
COc1ccc(CCC(=O)NC2CC(=O)N(c3ccc(F)cc3)C2)cc1 (configuration not stated) | - | 0 | - | -
